# HT1080 IDH1KD tx – toxicity to HT-1080 IDH1 knockdown cells (counter line); 360,000 compounds, 2% hits; AID 686971; Potency, µM (top dose mostly 46.1 µM), for the others: top-dose activity, negative = toxicity, usual class: cytotoxic; HT-1080 IDH1 knockdown viability, ATP luminescence, 48 h;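 note: 0% = DMSO wells and -100% = cell-free medium wells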
#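 IDH1KD HT-1080 cells, 750/well, RPMI + 5% FBS; compound pinned after 2 h settling; 48 h, 37 °C; CellTiter-Glo luminescence; % activity normalised to DMSO and no-cell wells; curves fitted, classed by r2 and efficacy.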
# ATXN2 expr inh – reduces ATXN2 reporter expression in HEK-293 cells; HEK-293 ATXN2-luciferase reporter, luminescence, 24 h; Potency, µM (doses to about 57 µM), for inactives: at the highest dose activity change, negative = inhibition, actives largely listed as inhibitors; 360,000 compounds, 0.72% hits; AID 1745845; note: % is set by controls: 0 for no effect and ±100 for the full control effect; nearly all actives have a fitted effect of over 55% in size
#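 qHTS (up to 57 uM final) was run with 24 h compound exposure of reporter cells at 37 °C. Each well was multiplexed: SteadyGlo luminescence measured ATXN2-luciferase expression after a fluorogenic Gly-Phe-AFC viability readout (25 uM final).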
# HepG2 viability – kills HepG2 cells in TGF-b inhibitor counter-screen. AID 588856. Potency, µM (highest dose often 46.1 µM), without a hit: at the top dose activity change, negative = cytotoxicity, hits mostly cytotoxic. 410,000 compounds, 0.76% hits. HepG2 CAGA-GFP viability, ATP luminescence, 18 h
#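 CellTiter-Glo luminescence gave cytotoxicity after 18 hours at 37 degrees C. The cells were HepG2 CAGA-GFP in 1% FBS DMEM, stimulated with 500 pg/mL TGF-beta after compound addition. %Activity was normalised to no-cell wells (complete cell-killing) and DMSO (no toxicity), and curves were fitted and classified.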
# S2 tox – cell viability loss in ATXN counter-screen; S2 cells (HEK-293 line with an ATXN2-luciferase reporter) viability, CellTiter-Fluor protease fluorescence, 24 h; Potency, µM (titrated, usually from 56.7 µM), actives largely listed as cytotoxic; 400,000 compounds, 0.49% hits; AID 651635; note: nearly all actives have a fitted effect of over 40% in size
# HT1080NT lethal – kills 2HG-producing HT-1080-NT fibrosarcoma cells | HT-1080-NT fibrosarcoma viability, CellTiter-Glo ATP luminescence, 48 h | Potency, µM (top dose mostly 46.1 µM), for inactives: at the top dose activity, negative = less viability, most hits filed as cytotoxic | 360,000 compounds, 1.6% hits | AID 686970;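 note: NT is the 2HG producing partner of a matched IDH1 knockdown line; 0% = DMSO-treated cells and -100% = media-only wells without cells; nearly all actives have a fitted effect of over 55% in size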
#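 A 48-hour cytotoxicity screen used HT-1080-NT cells plated 2 hours before compound delivery. ATP-based CellTiter-Glo luminescence measured viability, normalized to DMSO and no-cell controls.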
# TGFb inhibitor – inhibitors of TGF-b signaling; HepG2 CAGA-GFP TGF-b/SMAD3 reporter, GFP fluorescence, 18 h; TGF-beta stimulated, 500 pg/mL final; Potency, µM (titrated, usually from 46.1 µM), for the others: top-dose activity, negative = inhibition, actives largely listed as inhibitors; 410,000 compounds, 1.2% hits; AID 588855; note: % is set by controls: 0 for no effect and ±100 for the full control effect; nearly all actives have a fitted effect of over 65% in size
#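 Inhibition was scored as loss of TGF-beta-induced (500 pg/mL final, 18 hours, 37 degrees C) GFP in HEPG2 cells carrying a CAGA-GFP reporter, in DMEM with 1% FBS. Well GFP was summed per cell; Activity was normalised to unstimulated and stimulated DMSO wells, then concentration-response fitting.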
# Active calls of the source: *; i = inactive; ? = inconclusive; nt = no result given; ! = not confirmed by another sample; [ ] = dose if it differs, or a comment. Most compounds without a hit are left out; they make up all but 3.8% or so of the library. Calls come from the whole dose curve; as a rule, active = well fitted curve in the direction sought with a large enough effect; inconclusive = small, poorly fitted or top-dose-only effect, or another doubt; inactive = no such curve, though single readings can be large; an effect the other way counts as inactive or inconclusive. Potency is the fitted concentration of half-maximal effect.
SMILES,HT1080 IDH1KD tx,ATXN2 expr inh,HepG2 viability,S2 tox,HT1080NT lethal,TGFb inhibitor
CC(SC1=NS(=O)(=O)c2ccccc21)C(=O)O (stereo not drawn),nt,nt,15%,nt,nt,14%
O=C(c1cccc(Cl)c1)N1CCCC(Cn2cc(C(=O)N3CCCC3)nn2)C1 (stereo not drawn),nt,nt,nt,i,nt,nt
O=C(/C=C/c1ccco1)NC(=S)Nc1cccc(-c2nc3ccccc3o2)c1,5.8µM*,16%,0%,i,5.2µM*,?
CCC(C)[C@H]1O[C@]2(C=C[C@@H]1C)C[C@@H]1C[C@@H](C/C=C(\C)[C@@H](O[C@H]3C[C@H](OC)[C@@H](O[C@H]4C[C@H](OC)[C@H](NC(C)=O)[C@H](C)O4)[C@H](C)O3)[C@@H](C)/C=C/C=C3\CO[C@@H]4[C@H](O)C(C)=C[C@@H](C(=O)O1)[C@]34O)O2 (stereo partly drawn),nt,nt,nt,3.2µM*!,nt,nt
Cc1ccc2nc(SCc3nc(-c4ccc(Cl)cc4)no3)[nH]c2c1,nt,?,-73%,i,nt,?
CCC(C)NC(=O)CSc1nc2cc3c(cc2c(=O)n1CCCC(=O)NCCc1ccc(OC)c(OC)c1)OCO3 (stereo not drawn),nt,nt,-27%,nt,nt,1%
CCCCCCSc1ccc([C@@H]2[C@@H]3C(=O)N(C)C(=O)[C@@H]3[C@]3(C(=O)OC)CCCCN23)cc1OC,?,0%,-27%,?,29µM*,?
Cc1cc2c(=Cc3ccc(N(C)C)cc3)c3ccccc3n2[n+]1C,4.6µM*,10µM*,-29%,?,15µM*,6.3µM*
CC1Nc2ncnc(N3CCc4ccccc4C3)c2N(Cc2ccc(Br)cc2)C1=O (stereo not drawn),?,?,-24%,?,?,?
NS(=O)(=O)c1cccc(NC(=O)CSc2nn(-c3ccccc3)c(=S)s2)c1,-18%,3%,-8%,i,-17%,-9%
Cc1ccc(-n2[nH]c(C)c(/C=N/c3ccccn3)c2=O)cc1,?,8%,10µM*,i,7.1µM*,-15%
CC(C)(C)OC(=O)N1CCC(c2c(C(=O)Nc3ccc4c(c3)OCCO4)cnn2-c2ccc(F)cc2F)CC1,nt,nt,-17%,nt,nt,?
Cc1ccc(S(=O)(=O)Nc2ccc3ccccc3c2[N+](=O)[O-])cc1,-21%,-11%,-31%,i,?,?
CC(NC(=O)/C(C#N)=C/c1ccc(Cl)c([N+](=O)[O-])c1)c1ccccc1 (stereo not drawn),?,nt,-112%,22µM*,?,?
CNC[C@H](CC1CCCCC1)NC[C@H](CO)NCCc1cccc(C(F)(F)F)c1,?,28µM*,-103%,22µM*,?,?
CN(c1ccccc1)S(=O)(=O)c1cccc(NC(=O)COc2ccccc2)c1,3%,nt,0%,i,0%,-4%
Cc1ccc(-n2nc3c(N4CCC(C(=O)NCCc5ccccc5C)CC4)nnc(C)c3c2C)cc1,-4%,?,4%,?,-7%,4.5µM*!
CCC(C)Nc1nc(Cl)nc(N(C#N)CN2C(=O)c3ccccc3S2(=O)=O)n1 (stereo not drawn),-23%,-7%,-37%,i,-20%,?
CN(C)c1ccc2nc3ccc(=[N+](C)C)cc-3sc2c1,21µM*,7.9µM*!,7.9µM*!,25µM*!,7.3µM*,10µM*
CCCCNC(=O)CSc1nc2n[nH]c(C)c2c(=N)n1-c1ccccc1CC,nt,nt,-3%,nt,nt,0%
Cc1cc(-c2ccc(C(C)C)c(S(=O)(=O)N3CCN(c4ccccc4)CC3)c2)on1,1.8µM*,-28%,-3%,i,1.5µM*,-23%
Cc1ccc(C(=O)NCCN2C3=NC[C@@H](Cc4ccccc4)N3C[C@H]2Cc2ccc(O)cc2)cc1Br,-15%,25µM*,11µM*,?,-19%,16µM*
COc1ccc(NCC(=O)Nc2ccc(Cl)cc2C)c(OC)c1,16µM*,?,-64%,i,?,?
O=C(c1cnn(-c2nccc(-c3ccccc3F)n2)c1C1CC1)N1CCCCC1c1cccnc1 (stereo not drawn),nt,nt,nt,i,nt,nt
CN(C(=O)c1cnn(-c2nccc(-c3ccccc3C(F)(F)F)n2)c1C1CC1)C1CCOC1 (stereo not drawn),nt,nt,nt,i,nt,nt
O=C(CCc1ccccc1)NNC(=O)Nc1ccc(Cl)cc1,-6%,-28%,-5%,i,19%,4%
COc1c(C)cc(C(O)c2ncc(-c3ccc4ccccc4c3)[nH]2)cc1C (stereo not drawn),?,2%,-31%,?,?,?
CN(CC(=O)Nc1ccc(Cl)c(C(F)(F)F)c1)C(=O)c1ccc(N2CCOCC2)c([N+](=O)[O-])c1,?,?,-24%,?,23µM*,?

# Assay outcomes: PubChem BioAssay, National Center for Advancing Translational Sciences (NCATS)
